This passage reports AC50 and outcome results from PubChem BioAssay (EPA / NIEHS).

Records with an inconclusive call do not appear. Calls of active or inactive are those of the source. Rule for the calls, unless noted: active = hit-call score of the fitted dose curve at least 0.9, where 1 is the maximum; inconclusive = response in the unintended direction; inactive = score below 0.9.

Test [1] has as its target rat Androgen Receptor (AR), Ar (gene 24208) (UniProt P15207). As to the kind of experiment: NVS_NR_rAR: NovaScreen (NVS) Nuclear Receptor Binding Assay for rat Androgen Receptor (AR) (AID 2283366). The method, boiled down: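 Cell-free radioligand binding on extracts of prostate from testosterone-pretreated rats, read by filter-based scintillation counting 18 h after dosing. Loss of bound signal fitted positively versus DMSO; primary screen in duplicate at 25 uM, actives followed up in concentration series.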

The target in test [2] is guinea pig Sigma Receptor, Non-selective Binding, SIGMAR1 (gene 100135589) (UniProt Q60492). The test can be described thus: NVS_OR_gSIGMA_NonSelective: NovaScreen (NVS) Nuclear Receptor Binding Assay for guinea pig Sigma Receptor, Non-selective Binding (AID 2283367). The method, boiled down:
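gp brain membr., radioligand displacement, 1 h, filtration + scint. counting; DMSO = baseline; 25 uM x2 primary, conc.-response confirm.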

For test [3], the system named is guinea pig Dopamine Transporter (DAT), gene 100714898. The test can be described thus: NVS_TR_gDAT: NovaScreen (NVS) Transporter Assay for guinea pig Dopamine Transporter (DAT) (AID 2283369).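 Note: active compounds lower bound radioligand signal relative to DMSO.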 The method, boiled down:
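Test chemicals were incubated 2 h with guinea pig striatal membranes and a radioligand; bound label was separated by filtration and counted. Screening ran at 25 uM, followed by concentration-response testing to a 50 uM maximum.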

For test [4], the target named is rat Serotonin Transporter (SERT), Slc6a4 (gene 25553) (UniProt P31652). As to the kind of experiment: NVS_TR_rSERT: NovaScreen (NVS) Transporter Assay for rat Serotonin Transporter (SERT) (AID 2283375). The method, boiled down: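 Steps: rat forebrain membranes dosed with chemical (25 uM duplicate primary; concentration series for actives); 1 h incubation; labelled ligand bound, filtered, counted by scintillation. Activity scored as signal loss vs DMSO.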

In test [5] the target is Estrogen receptor beta (Homo sapiens) (UniProt Q92731). As to the kind of experiment: OT_ER_ERbERb_1440: Odyssey Thera (OT) 24-hour HEK293T Protein-Complementation Assay for Estrogen Receptor-beta/-beta Homodimer (AID 2283380).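 Note: fluorescence gain from ER beta LBD homodimer complementation read by laser scanning cytometry; scored as signal increase over DMSO baseline for both agonists and antagonists.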 The method, boiled down:
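Fluorescence increase, nuclear for agonists or whole-cell for antagonists, relative to DMSO vehicle, quantified by laser scanning cytometer after fixation and Draq5 staining. Readout from 24 h treatment of HEK293T cells carrying complementation-paired ER beta LBD (aa 310-547).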

Test [6] has as its target Estrogen receptor (Homo sapiens) (UniProt P03372). The test can be described thus: OT_ERa_GFPERaERE_0480: Odyssey Thera (OT) 8-hour HeLa Transcription Induction Assay for Estrogen Receptor (AID 2283381; active = hit-call score of the fitted dose curve at least 0.9, where 1 is the maximum; inactive = score below 0.9). The method, boiled down:
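Cells (HeLa) receive compound; after 8 h, reporter fluorescence is imaged and quantified by high-content analysis. Gain-of-signal relative to DMSO gives the endpoint.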

Test [7] shares this target. The test can be described thus: OT_ERa_GFPERaERE_0120: Odyssey Thera (OT) 2-hour HeLa Transcription Induction Assay for Estrogen Receptor (AID 2283382). The method, boiled down: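 Measures ESR1 pathway reporter gain-of-signal in HeLa cells after a 2-hour treatment, detected as fluorescent protein induction by microscopy, DMSO as baseline.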
Test [8] addresses Bile acid receptor (Homo sapiens) (UniProt Q96RI1). The test can be described thus: OT_FXR_FXRSRC1_0480: Odyssey Thera (OT) 8-hour HEK293T Protein-Complementation Assay for Farnesoid X receptor/SRC-1 Co-activator (AID 2283383). The method, boiled down:
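Co-activator recruitment to FXR was measured in living HEK293T cells, where interaction of the two fused partners restored an active fluorescent reporter. Signal gain after 8 h treatment was referenced to DMSO.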

In test [9] the target is Retinoic acid receptor RXR-alpha (Homo sapiens) (UniProt P19793). As to the kind of experiment: OT_NURR1_NURR1RXRa_1440: Odyssey Thera (OT) 24-hour HEK293T Protein Complementation Assay for Nurr1/retinoid X receptor (RXR) (AID 2283386). The method, boiled down:
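Measured as fluorescence from a reconstituted split reporter, this 24 h HEK293T complementation assay scores compound-induced gain of Nurr1/RXRα association relative to DMSO.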

The target of test [10] is Peroxisome proliferator-activated receptor gamma (Homo sapiens) (UniProt P37231). The test can be described thus: OT_PPARg_PPARgSRC1_0480: Odyssey Thera (OT) 8-hour Protein-Complementation Assay for Peroxisome Proliferator-activated Receptor Gamma / SRC-1 Co-activator (AID 2283387).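 Note: nuclear to cytoplasmic split Venus YFP fluorescence ratio reporting PPARg SRC-1 interaction.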 The method, boiled down:
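Protein-fragment complementation of split Venus YFP reports PPARg/SRC-1 interaction in HEK293T (transfected 48 h before treatment), exposed 8 h. Readout: N/C fluorescence ratio at 488 nm from imaging, Draq5 for segmentation, positive fit relative to DMSO.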

Test [11] has the same target. As to the kind of experiment: OT_PPARg_PPARgSRC1_1440: Odyssey Thera (OT) 24-hour Protein-Complementation Assay for Peroxisome Proliferator-activated Receptor Gamma/ SRC-1 Co-activator (AID 2283388).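 Note: nuclear to cytoplasmic ratio of reconstituted Venus YFP fluorescence in fixed imaged cells.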 The method, boiled down:
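Transient HEK293T, YFP fragments 1-158/159-239 (mutant IFP1/IFP2) fused to PPARg/SRC-1; 24 h dosing; fix 4% formaldehyde, Draq5; Opera imaging 488/635 nm; N/C ratio, gain vs DMSO.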

In test [12] the target is mouse Estrogen Receptor alpha (Era), Esr1 (gene 13982) (UniProt P19785). The test can be described thus: NVS_NR_mERa: NovaScreen (NVS) Nuclear Receptor Binding Assay for mouse Estrogen Receptor alpha (Era) (AID 2283378).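 Note: hit means loss of bound radioligand signal relative to DMSO.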 The method, boiled down:
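Test chemicals competed against a specific radioligand for binding to cell-free mouse Era. Duplicate wells at 25 uM were read 18 hours later by filter-based radiodetection, with loss of signal against DMSO scored as activity.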

Test [13] concerns the target Agonist Androgen Response Element (ARE), AR (gene 367) (UniProt P10275). The test can be described thus: OT_AR_ARELUC_AG_1440: Odyssey Thera (OT) 24-hour CHO-K1 Luciferase Assay for Agonist Androgen Response Element (ARE) (AID 2283379). The method, boiled down: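 Agonist mode, 24 h exposure in CHO-K1 ARE-luciferase cells; values reflect luminescence induction over vehicle.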

Test [14] deals with Retinoic acid receptor RXR-alpha (Homo sapiens) (UniProt P19793). As to the kind of experiment: OT_NURR1_NURR1RXRa_0480: Odyssey Thera (OT) 8-hour HEK293T Protein Complementation Assay for Nurr1/retinoid X receptor (RXR) (AID 2283385). The method, boiled down: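 Compounds are applied to HEK293T cells carrying Nurr1 and RXRα linked to reporter fragments. After 8 h, fluorescence intensity reports heterodimer formation, with DMSO as baseline.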
Retinoic acid receptor RXR-alpha (Homo sapiens), sequence (P19793 whole entry, looked up, the tested form may be a part): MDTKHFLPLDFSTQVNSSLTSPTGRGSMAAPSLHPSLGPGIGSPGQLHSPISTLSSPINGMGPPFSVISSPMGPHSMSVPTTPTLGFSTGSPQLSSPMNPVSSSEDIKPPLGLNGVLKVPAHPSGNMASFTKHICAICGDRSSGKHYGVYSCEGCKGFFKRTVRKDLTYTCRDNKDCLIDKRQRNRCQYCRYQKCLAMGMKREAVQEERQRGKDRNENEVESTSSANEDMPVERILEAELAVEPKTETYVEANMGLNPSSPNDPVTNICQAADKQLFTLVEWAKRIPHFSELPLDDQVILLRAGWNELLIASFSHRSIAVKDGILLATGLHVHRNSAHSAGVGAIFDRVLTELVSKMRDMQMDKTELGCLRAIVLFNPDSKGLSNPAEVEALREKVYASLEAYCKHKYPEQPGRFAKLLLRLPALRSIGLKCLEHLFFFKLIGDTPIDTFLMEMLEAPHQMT

As a reminder, the AC50 is the concentration at which the activity in the assay is half-maximal.

Bile acid receptor (Homo sapiens), sequence (Q96RI1 whole entry, looked up, the tested form may be a part): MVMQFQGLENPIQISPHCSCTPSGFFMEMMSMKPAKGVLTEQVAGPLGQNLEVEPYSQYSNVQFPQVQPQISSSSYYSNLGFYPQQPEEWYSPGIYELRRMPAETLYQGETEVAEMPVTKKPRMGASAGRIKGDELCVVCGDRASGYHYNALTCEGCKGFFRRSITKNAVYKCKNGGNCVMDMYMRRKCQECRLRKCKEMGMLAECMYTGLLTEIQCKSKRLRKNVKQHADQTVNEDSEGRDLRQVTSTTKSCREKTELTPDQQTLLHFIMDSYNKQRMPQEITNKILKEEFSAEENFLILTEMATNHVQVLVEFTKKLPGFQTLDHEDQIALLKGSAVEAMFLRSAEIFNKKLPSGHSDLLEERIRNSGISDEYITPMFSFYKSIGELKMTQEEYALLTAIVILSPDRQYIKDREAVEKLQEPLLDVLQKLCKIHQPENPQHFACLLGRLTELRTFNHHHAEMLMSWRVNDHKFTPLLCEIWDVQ
Agonist Androgen Response Element (ARE), AR (gene 367), sequence (P10275 whole entry, looked up): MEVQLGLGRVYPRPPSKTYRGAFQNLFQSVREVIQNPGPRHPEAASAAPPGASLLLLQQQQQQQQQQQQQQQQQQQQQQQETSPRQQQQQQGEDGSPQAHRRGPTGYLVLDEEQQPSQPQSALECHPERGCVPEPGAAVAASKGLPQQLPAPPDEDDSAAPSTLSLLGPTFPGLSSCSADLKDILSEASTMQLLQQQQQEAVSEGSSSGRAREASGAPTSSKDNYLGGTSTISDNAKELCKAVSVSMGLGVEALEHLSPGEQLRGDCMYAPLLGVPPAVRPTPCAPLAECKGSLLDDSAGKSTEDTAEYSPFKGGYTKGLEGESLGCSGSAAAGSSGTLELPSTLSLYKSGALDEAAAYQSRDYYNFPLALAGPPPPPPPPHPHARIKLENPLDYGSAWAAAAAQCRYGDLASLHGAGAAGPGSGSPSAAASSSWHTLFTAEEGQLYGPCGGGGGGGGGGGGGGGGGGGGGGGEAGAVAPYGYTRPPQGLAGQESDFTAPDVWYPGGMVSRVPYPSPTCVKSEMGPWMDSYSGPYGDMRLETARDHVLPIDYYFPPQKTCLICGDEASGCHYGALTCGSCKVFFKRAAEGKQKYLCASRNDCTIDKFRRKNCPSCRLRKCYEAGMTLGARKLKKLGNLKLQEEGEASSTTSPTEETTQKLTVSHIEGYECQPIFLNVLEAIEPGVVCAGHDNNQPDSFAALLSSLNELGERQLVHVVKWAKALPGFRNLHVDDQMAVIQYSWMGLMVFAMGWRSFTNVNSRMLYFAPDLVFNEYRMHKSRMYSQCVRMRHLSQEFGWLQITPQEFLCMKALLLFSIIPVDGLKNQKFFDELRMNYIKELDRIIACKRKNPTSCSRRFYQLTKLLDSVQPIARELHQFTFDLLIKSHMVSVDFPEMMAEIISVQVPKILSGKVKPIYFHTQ
mouse Estrogen Receptor alpha (Era), Esr1 (gene 13982), sequence (P19785 whole entry, looked up): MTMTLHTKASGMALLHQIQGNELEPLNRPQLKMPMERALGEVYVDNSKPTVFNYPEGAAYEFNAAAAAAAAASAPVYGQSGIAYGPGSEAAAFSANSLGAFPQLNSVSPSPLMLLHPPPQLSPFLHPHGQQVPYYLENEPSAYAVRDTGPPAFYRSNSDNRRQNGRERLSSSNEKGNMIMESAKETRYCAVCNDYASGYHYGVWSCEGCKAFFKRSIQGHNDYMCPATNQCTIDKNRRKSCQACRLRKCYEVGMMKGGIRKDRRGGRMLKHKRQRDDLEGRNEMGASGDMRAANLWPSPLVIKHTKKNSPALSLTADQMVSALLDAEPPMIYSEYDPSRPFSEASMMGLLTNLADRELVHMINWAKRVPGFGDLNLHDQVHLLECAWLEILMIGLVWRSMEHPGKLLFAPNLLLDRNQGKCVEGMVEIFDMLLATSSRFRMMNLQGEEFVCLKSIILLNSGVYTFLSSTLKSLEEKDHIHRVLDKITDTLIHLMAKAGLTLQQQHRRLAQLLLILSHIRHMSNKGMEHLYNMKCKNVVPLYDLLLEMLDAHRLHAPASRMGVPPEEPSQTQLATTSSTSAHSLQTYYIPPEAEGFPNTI
Estrogen receptor (Homo sapiens), sequence (P03372 whole entry, looked up): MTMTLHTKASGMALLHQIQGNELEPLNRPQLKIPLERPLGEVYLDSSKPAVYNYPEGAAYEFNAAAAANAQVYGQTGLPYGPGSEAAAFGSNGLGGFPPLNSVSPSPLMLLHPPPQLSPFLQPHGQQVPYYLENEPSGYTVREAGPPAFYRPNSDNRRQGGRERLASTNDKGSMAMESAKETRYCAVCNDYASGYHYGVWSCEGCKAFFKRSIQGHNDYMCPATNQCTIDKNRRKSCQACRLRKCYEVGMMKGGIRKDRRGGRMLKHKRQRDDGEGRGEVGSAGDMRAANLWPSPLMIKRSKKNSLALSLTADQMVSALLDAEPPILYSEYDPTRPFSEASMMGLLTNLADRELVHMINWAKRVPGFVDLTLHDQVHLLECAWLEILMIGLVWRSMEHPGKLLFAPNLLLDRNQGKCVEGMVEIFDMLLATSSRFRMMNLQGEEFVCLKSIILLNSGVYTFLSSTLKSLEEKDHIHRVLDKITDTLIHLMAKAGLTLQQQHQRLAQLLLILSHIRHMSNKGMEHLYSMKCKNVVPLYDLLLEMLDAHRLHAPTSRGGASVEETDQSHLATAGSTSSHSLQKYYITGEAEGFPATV
Peroxisome proliferator-activated receptor gamma (Homo sapiens), sequence (P37231 whole entry, looked up, the tested form may be a part): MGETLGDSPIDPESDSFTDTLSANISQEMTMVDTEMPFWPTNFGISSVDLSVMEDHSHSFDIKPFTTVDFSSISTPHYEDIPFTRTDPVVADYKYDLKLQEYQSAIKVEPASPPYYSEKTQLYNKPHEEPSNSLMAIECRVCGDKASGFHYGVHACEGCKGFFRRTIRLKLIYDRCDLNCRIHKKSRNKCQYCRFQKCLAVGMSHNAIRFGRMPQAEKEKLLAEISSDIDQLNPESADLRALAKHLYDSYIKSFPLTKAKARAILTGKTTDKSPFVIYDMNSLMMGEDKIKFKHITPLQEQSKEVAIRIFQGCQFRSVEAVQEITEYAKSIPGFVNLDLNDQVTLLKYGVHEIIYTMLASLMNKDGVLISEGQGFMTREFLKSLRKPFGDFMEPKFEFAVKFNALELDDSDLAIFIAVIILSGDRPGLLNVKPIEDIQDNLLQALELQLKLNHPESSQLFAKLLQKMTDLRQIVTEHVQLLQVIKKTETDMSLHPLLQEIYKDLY
Estrogen receptor beta (Homo sapiens), sequence (Q92731 whole entry, looked up, the tested form may be a part): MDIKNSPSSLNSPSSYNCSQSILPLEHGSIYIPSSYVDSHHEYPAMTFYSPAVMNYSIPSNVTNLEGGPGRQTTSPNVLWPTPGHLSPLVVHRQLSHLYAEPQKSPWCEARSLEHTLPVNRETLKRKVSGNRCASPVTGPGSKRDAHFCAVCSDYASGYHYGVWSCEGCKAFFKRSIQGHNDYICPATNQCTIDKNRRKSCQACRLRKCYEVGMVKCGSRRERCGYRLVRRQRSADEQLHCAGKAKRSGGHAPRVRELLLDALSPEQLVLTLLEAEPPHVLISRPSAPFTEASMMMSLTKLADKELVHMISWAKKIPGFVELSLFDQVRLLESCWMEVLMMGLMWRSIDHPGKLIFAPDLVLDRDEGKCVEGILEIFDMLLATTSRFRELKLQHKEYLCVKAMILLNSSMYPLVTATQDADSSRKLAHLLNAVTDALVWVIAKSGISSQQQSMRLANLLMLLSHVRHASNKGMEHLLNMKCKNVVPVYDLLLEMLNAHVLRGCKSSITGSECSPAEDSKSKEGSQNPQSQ
rat Androgen Receptor (AR), Ar (gene 24208), sequence (P15207 whole entry, looked up): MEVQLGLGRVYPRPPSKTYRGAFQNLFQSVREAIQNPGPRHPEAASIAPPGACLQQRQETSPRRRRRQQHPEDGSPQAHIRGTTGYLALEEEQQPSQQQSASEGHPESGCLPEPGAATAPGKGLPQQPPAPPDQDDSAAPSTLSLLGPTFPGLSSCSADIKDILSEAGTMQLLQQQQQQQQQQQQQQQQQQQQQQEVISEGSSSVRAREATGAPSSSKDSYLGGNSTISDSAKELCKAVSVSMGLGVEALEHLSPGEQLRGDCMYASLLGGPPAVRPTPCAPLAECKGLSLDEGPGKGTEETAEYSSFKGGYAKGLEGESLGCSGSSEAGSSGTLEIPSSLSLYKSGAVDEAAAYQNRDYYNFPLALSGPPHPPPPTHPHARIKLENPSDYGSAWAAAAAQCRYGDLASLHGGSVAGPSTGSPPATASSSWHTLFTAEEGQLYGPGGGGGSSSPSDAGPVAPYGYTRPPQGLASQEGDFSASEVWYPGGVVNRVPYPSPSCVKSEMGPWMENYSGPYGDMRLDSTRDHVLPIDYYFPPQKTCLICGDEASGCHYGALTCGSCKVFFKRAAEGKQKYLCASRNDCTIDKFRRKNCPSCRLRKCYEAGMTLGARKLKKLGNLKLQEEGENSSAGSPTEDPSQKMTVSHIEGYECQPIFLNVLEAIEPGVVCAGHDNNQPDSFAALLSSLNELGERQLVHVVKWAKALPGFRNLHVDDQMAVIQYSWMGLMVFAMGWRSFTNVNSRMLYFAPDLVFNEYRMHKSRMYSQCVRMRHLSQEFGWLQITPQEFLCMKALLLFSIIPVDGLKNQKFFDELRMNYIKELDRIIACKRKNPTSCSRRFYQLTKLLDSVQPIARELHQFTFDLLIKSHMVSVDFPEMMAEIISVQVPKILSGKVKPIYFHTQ

Consider `CC(C)c1ccc2c(C(C)C)cc(C(C)C)c(S(=O)(=O)O)c2c1`, for which, in [1], the AC50 was 7.33 µM (active).
Still for that read-out and setting: next, `Oc1ccc(Cl)cc1Cc1cc(Cl)ccc1O`: 1.42 µM (active).
Consider `S=C(NC1CCCCC1)NC1CCCCC1`, for which, in test [2], the AC50 was 5.93 µM (active).
Same read-out and setting: next, `CCCCCCCCCCCCCCCC[N+](C)(C)CC`: 1.23 µM (active).
`c1ccc2c(c1)ccc1ncccc12`: in test [3], the AC50 is 34.7 µM (active).
With `COc1ccc2nc(N)sc2c1`, the result in test [3] was inactive.
As for `CC(C)(c1cc(Br)c(OCCO)c(Br)c1)c1cc(Br)c(OCCO)c(Br)c1`, the AC50 in [4] was 2.88 µM (active).
With `CCOC(=O)CC`, the call in [5], in [6], in [7], in [8], in test [9] and in test [10] was inactive. Moreover, the result in test [11] was inactive.
For the molecule `O=C(O)CCCCCCCCCC(=O)O`, the result in test [12] was inactive.
Still for that read-out and setting: in the case of `CC(C)(C)C(=O)CCc1ccc(Cl)cc1` it was “inactive”.
As to `CC(C)(C)c1ccc(-c2ccc(C(C)(C)C)cc2)cc1`, the call in test [13], in test [5], in test [6], in test [7], in test [10] and in test [11] was inactive. The AC50 in test [8] was 33.5 µM (active); in test [14], 85.6 µM (active); in [9] it was 78.3 µM (active).
In the case of `CCCc1ccc(OC)cc1`, the call in test [13], in [5], in test [6], in [7], in test [10] and in [11] was inactive.
With `[Cl][Bi]([Cl])([c]1ccccc1)([c]1ccccc1)[c]1ccccc1`, the call in test [12] was inactive.
The same measure, in the same setting: in the case of `CCC(Cc1ccccc1)(C(=O)c1ccc(N2CCOCC2)cc1)N(C)C` (stereo not drawn) it was “inactive”.
As to `O=C(O)CCCC[C@@H]1SC[C@@H]2NC(=O)N[C@@H]21`, the molecule was called inactive in test [12], in test [5], in [6], in test [7], in test [14] and in [9]. Also, the outcome in test [10] and in test [11] was inactive.
With `CCC(C)OC(=O)c1ccc(O)cc1` (stereo not drawn), the half-maximal activity concentration (AC50) in test [12] was 4.99 µM (active).
For the molecule `CC(C)=CCC[C@H](C)CCO`, the AC50 in test [13] was 0.239 µM (active); in test [14], 75.8 µM (active). For the same molecule, the outcome in [5], in test [6], in test [7], in test [9] and in test [11] was inactive.
`CC(C)c1ccc2c(c1)CC[C@H]1[C@](C)(CN)CCC[C@]21C`: in [12], the result was inactive.
As for `O=C1Nc2ccccc2C1(c1ccc(O)cc1)c1ccc(O)cc1`, in test [12], the AC50 was 6.61 µM (active).
For `CC(=O)[C@H]1[C@H](C#N)C[C@H]2[C@@H]3CC=C4C[C@@H](O)CC[C@]4(C)[C@H]3CC[C@@]21C`, the AC50 in test [12] is 4.26 µM (active). The call in [5], in [6], in [7], in test [8], in test [9] and in test [10] was inactive. Further, the call in test [11] was inactive.
Consider `CC=C1CC2C=CC1C2` (stereo not drawn), for which the result in [5], in test [6], in test [7], in test [8], in test [14] and in [9] was inactive. Moreover, the molecule was classed as inactive in test [10] and in test [11].
Turning to `COc1ccc(-c2coc3cc(O)ccc3c2=O)cc1`, in [12], the AC50 was 0.143 µM (active).
With `O=C(O)c1ccccc1Nc1cccc(C(F)(F)F)c1`, the molecule was classed as inactive in test [12].
On the same count and under the same terms, next, `O=CN1CCCCC1`: “inactive”.
`CC(C)(C)c1ccc(OC(=O)c2ccccc2O)cc1`: the concentration at half-maximal activity (AC50) is 32 µM (active) in [5], 35.6 µM (active) in test [8], 50 µM (active) in test [14] and 89 µM (active) in test [9]. Also, the call in test [6], in test [7], in [10] and in test [11] was inactive.
